Publication PMC9911399, “Two distinct binding modes provide the RNA-binding protein RbFox with extraordinary sequence specificity”
Where a chain is given by its changes, count along the chain named. In all, about 16,000 sequences were measured (“ka relative to ugcaugu”: median about 0.096, highest 2% from about 0.35 on). Shown is part of a subset that was picked to be rich in the highest values.

T1: RBFOX1 RRM RbFoxmut (Fox-RRM*) (Homo sapiens, UniProt Q9NWB1 109-208, R118D;E147R;N151S;E152T)
T1 sequence: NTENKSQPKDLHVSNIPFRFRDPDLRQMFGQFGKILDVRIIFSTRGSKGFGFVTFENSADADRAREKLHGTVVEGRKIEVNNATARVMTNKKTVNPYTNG

B1: UAGUAAA (DNA:RNA)
RNA: GGGAGACCGGAAUUCAGAUUGUCCUAGUAAAUUAAAUCCCGUCGUAGCCACCA
DNA 1: CAATCTGAATTCCGGTCTCCC
DNA 2: TGGTGGCTACGACGGGATT
B2: GGGGGUA (DNA:RNA)
RNA: B1 RNA with U25G, A26G, U28G, A29G, A30U
DNA 1: CAATCTGAATTCCGGTCTCCC
DNA 2: TGGTGGCTACGACGGGATT
B3: GGGUAGA (DNA:RNA)
RNA: B1 RNA with U25G, A26G, A30G
DNA 1: CAATCTGAATTCCGGTCTCCC
DNA 2: TGGTGGCTACGACGGGATT
B4: UAUCAUA (DNA:RNA)
RNA: B1 RNA with G27U, U28C, A30U
DNA 1: CAATCTGAATTCCGGTCTCCC
DNA 2: TGGTGGCTACGACGGGATT
B5: GAAGCUA (DNA:RNA)
RNA: B1 RNA with U25G, G27A, U28G, A29C, A30U
DNA 1: CAATCTGAATTCCGGTCTCCC
DNA 2: TGGTGGCTACGACGGGATT
B6: CAGCUCU (DNA:RNA)
RNA: B1 RNA with U25C, U28C, A29U, A30C, A31U
DNA 1: CAATCTGAATTCCGGTCTCCC
DNA 2: TGGTGGCTACGACGGGATT
B7: GUAUCAG (DNA:RNA)
RNA: B1 RNA with U25G, A26U, G27A, A29C, A31G
DNA 1: CAATCTGAATTCCGGTCTCCC
DNA 2: TGGTGGCTACGACGGGATT
B8: AGUCGCC (DNA:RNA)
RNA: GGGAGACCGGAAUUCAGAUUGUCCAGUCGCCUUAAAUCCCGUCGUAGCCACCA
DNA 1: CAATCTGAATTCCGGTCTCCC
DNA 2: TGGTGGCTACGACGGGATT
B9: UCGGAGC (DNA:RNA)
RNA: B1 RNA with A26C, U28G, A30G, A31C
DNA 1: CAATCTGAATTCCGGTCTCCC
DNA 2: TGGTGGCTACGACGGGATT

Target: T1, RBFOX1 RRM RbFoxmut (Fox-RRM*)
Test: EMSA; HiTS-Eq, 1 nM pool, 10 min; buffer printed only for the single-RNA assays: 10 mM Tris pH 7.5, 150 mM NaCl, 3.4 mM EDTA, 0.001% NP-40, 30 C
Details: tags: His6 N-terminal (pET28a); label: 5' 32P
Outline: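 Purified RbFox RRM, wild type or mutant, was incubated for 10 min in 50 µL with 1 nM of a 5′-radiolabelled RNA pool carrying 7 randomized nucleotides, whose flanks were annealed to DNA oligonucleotides, over a series of increasing protein concentrations. Unbound RNA was resolved on 8% native PAGE, cut out, reverse-transcribed, barcoded by PCR and sequenced on an Illumina HiSeq 2500. Relative association constants were derived from changes in read counts for each RNA species versus the control reaction and normalised to the cognate motif.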

| Binder | binding signal |
| --- | --- |
| B1 | 0.117 KA relative to UGCAUGU |
| B2 | 0.137 KA relative to UGCAUGU |
| B3 | 0.134 KA relative to UGCAUGU |
| B4 | 0.0784 KA relative to UGCAUGU |
| B5 | 0.0968 KA relative to UGCAUGU |
| B6 | 0.0953 KA relative to UGCAUGU |
| B7 | 0.229 KA relative to UGCAUGU |
| B8 | 0.0636 KA relative to UGCAUGU |
| B9 | 0.0837 KA relative to UGCAUGU |
